Source: PubChem BioAssay (National Center for Advancing Translational Sciences (NCATS))
D1 potentiator – human D1 dopamine receptor positive modulation | P21728 | actives 0.036% (n = 360,000) | HEK293 TREx D1 cells, calcium flux, dopamine EC20 potentiation | potentiation, % at 10 µM | AID 504651; in the data active = potentiation above about 30%
D1 antag – antagonists of human D1 dopamine receptor; HEK293 TREx D1 cells, calcium flux, dopamine EC80; stronger effect = lower value; activity change, negative = inhibition, % at 10 µM; actives 3.2% (n = 360,000); AID 504652; in the data active = activity change below about -30%
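Tetracycline-induced HEK293 T-REx cells with force-coupled D1 receptor were loaded with a no-wash calcium dye. Compound was added after a 10 s baseline and read kinetically for 180 s; EC80 dopamine was then added and calcium flux followed another 180 s.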
Chronic BCR inh – chronic active BCR signaling inhibition; ABC-DLBCL IkBa-CBG/CBR reporter, luminescence ratio, 4 h; Potency, µM (titrated, usually from 46.1 µM), hits mostly inhibitors; actives 0.05% (n = 340,000); active = well fitted inhibition curve with a large enough effect in the signal ratio, with a control signal flat, not every such curve was filed as active; inconclusive = small, poorly fitted or top-dose-only effect, or effect the other way, or a change in a side signal; the % refers to the signal ratio
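TMD8 human ABC-DLBCL cells with doxycycline-inducible IκBα–green luciferase fusion and unfused red luciferase, in 0.5% FBS medium; compounds up to 46 uM, 4 h at 37C. Green/red luminescence ratio, filter-overlap corrected, fitted to concentration-response curves.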
DRD3 antagonist – D3 dopamine receptor (human) antagonism; P35462; D3R cells, DiscoveRx beta-arrestin luminescence, antagonist mode; stronger effect = lower value; max response, negative = inhibition, %; actives 2.5% (n = 360,000); AID 652054; in the data active = max response below about -50%; inconclusive = no clear call, values can overlap the other calls
Target sequence (P35462 whole entry, looked up): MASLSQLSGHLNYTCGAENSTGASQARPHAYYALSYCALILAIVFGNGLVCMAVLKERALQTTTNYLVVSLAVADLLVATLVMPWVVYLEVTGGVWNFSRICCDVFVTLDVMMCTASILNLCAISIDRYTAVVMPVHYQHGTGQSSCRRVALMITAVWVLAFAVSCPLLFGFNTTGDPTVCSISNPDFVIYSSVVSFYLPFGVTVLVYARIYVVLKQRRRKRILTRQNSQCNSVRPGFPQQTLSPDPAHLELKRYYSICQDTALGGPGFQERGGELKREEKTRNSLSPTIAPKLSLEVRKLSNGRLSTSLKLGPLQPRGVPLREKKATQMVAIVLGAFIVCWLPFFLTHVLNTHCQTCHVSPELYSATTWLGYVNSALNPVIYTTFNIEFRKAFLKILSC
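Cells expressing the human receptor were seeded at 1500 cells/well, incubated overnight at 37 degrees C in 5% CO2, then exposed to library compounds with dopamine controls for 90 minutes at 37 degrees C before luminescent detection.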
D1 ag – human D1 receptor agonism; P21728; HEK293 T-REx D1 cells, calcium flux, agonist mode; activation, % at 2 µM; actives 1% (n = 360,000); AID 504660; in the data active = activation above about 30%
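Agonism was scored from calcium flux recorded over 180 s (1 read/s) after pintool compound addition, following a 10-cycle baseline. Cells were inducible force-coupled HEK293 TREx D1, plated overnight at 30 C and loaded with no-wash calcium dye.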
D3 ag – activates the human D3 dopamine receptor | P35462 | D3R DiscoveRx beta-arrestin cells, luminescence, 90 min | max activation, % | actives 0.58% (n = 410,000) | AID 652048; in the data active = max activation above about 30%
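Cells at 1500/well, incubated overnight, then treated with pinned compounds (dopamine as control) for 90 min at 37 degrees C. DiscoveRx reagent added for 30 - 60 minutes at room temperature; luminescence read.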
Hits are given with their value; n = inactive; u = inconclusive; x = no result shown. Sampled rows, rich in hits. Any-hit rate of the full collection: about 6%.

SMILES	D1 potentiator	D1 antag	Chronic BCR inh	DRD3 antagonist	D1 ag	D3 ag
O=C(c1ccco1)N1CCN(C(=O)c2cc3sccc3n2Cc2ccccc2)CC1	n	n	n	n	n	n
CCOCCCNC(=O)c1[nH]c2cc(C)ccc2c1Sc1ccc(Cl)cc1	n	n	x	x	n	n
Cc1ccccc1CC1C(=O)Nc2ccc(Br)cc21 (stereo not given)	32	n	x	x	48	n
COc1ccc2sc(N(CCN(C)C)C(=O)/C=C/c3cccs3)nc2c1	n	n	u	-86	n	n
O=C(C(=O)N1CCC(c2ccccc2)CC1)c1ccc(F)c(F)c1	x	x	x	n	x	n
CCC(=O)N1CCc2cc(S(=O)(=O)NCCC(=O)Nc3ccc(CC)cc3)ccc21	n	n	x	x	n	n
N=c1n(CCN2CCCCC2)c2ccccc2n1CC(=O)c1cccs1	n	n	u	-63	n	n
FC(F)(F)c1cccc(CN2CCC(c3cc(-c4cccs4)n[nH]3)CC2)c1	n	n	u	-80	n	n
C/C(=N\Nc1cccc(C(=O)O)c1)c1ccc(Cl)s1	n	-59	u	n	n	n
CC(C)C(=O)Nc1cccc(C(=O)OCC(=O)c2ccc(Cl)cc2Cl)c1	n	n	n	n	n	31
O=C1C=CC(=O)N1c1ccc2c(c1)C(NC(=O)C(F)(F)F)c1ccccc1-2 (stereo not given)	x	x	x	-61.7	x	n
Cc1ccccc1N1C(N)=NC(N)=NC1(C)C	n	n	n	n	n	n
C/C(N)=C(/C#N)C(=O)COC(=O)c1ccc(C#N)cc1	n	-44	n	n	n	n
CCN1CCN(c2cc(-c3ccc(F)cc3)c3c(n2)CCCCCC3)CC1	x	x	x	x	x	n
COC(=O)C1=C(C)N(Cc2ccccc2)C(=NCC2CC2)N[C@H]1c1ccc(Br)cc1	n	-80	u	x	n	x
CCCOC(=O)c1cccc(Nc2nc(CCC)cc(=O)[nH]2)c1	n	n	x	x	n	n
Cc1ccc(/C=C/S(=O)(=O)NCC(=O)OCC(=O)Nc2ccc(C(N)=O)cc2)cc1	n	n	n	n	n	n
Cc1cc(C2(c3ccc(O)c(C)c3)OC(=O)c3ccccc32)ccc1O	n	n	u	n	n	n
CCc1nnc(NS(=O)(=O)c2ccc(Nc3ccc([N+](=O)[O-])c4nonc34)cc2)s1	n	n	u	-63	n	n
Fc1ccc(NC(=S)NCCc2ccc(Cl)cc2)cc1	n	n	n	n	n	n
CCc1nc2c(OCCC3CCCCC3)cccn2c1N(C)C(=O)c1ccccc1F	x	x	x	-57	x	n
COc1cccc(/C=N/NC(=O)c2[nH]nc3c2CCc2ccccc2-3)c1	n	n	18µM	n	n	n
CCCCn1nc2cc(C(=O)NCCc3cccs3)ccc2c1OCC	n	-67	u	n	n	n
O=C(CSc1nc2ccccc2nc1Cc1ccc(Cl)cc1)N1CCN(c2ccccc2F)CC1	n	n	x	x	n	37.0
COc1ccccc1CCC(=O)Nc1ccc(OC)c(S(=O)(=O)N2CCCCC2)c1	x	n	n	n	n	n
SMILES	D1 potentiator	D1 antag	Chronic BCR inh	DRD3 antagonist	D1 ag	D3 ag
Cc1ccccc1C(=O)Nc1sc2c(c1C(=O)N1CCCCC1)CCC(C)C2 (stereo not given)	n	n	x	x	n	n
CCOC(=O)C1CCCN(Cc2c(Cl)cccc2Cl)C1 (stereo not given)	n	-36	x	n	n	n
Cc1ccc(/C(O)=C/C(=O)C(=O)NNC(=O)C(O)(c2ccccc2)c2ccccc2)cc1	n	n	n	-88	n	n
CCC(=O)c1ccc(OCC(=O)OCC(=O)Nc2cccc(S(=O)(=O)N3CCOCC3)c2)cc1	x	x	x	n	x	n
CC1CCN(CCC(=O)N2CCCc3c2c(=O)oc2ccc(O)cc32)CC1	n	n	u	-63.1	n	n
CCCS(=O)(=O)NC(=O)C1(C)CCN(C(=O)c2ccccc2OC(F)(F)F)C1 (stereo not given)	x	x	x	n	x	n
CCC(=O)NC(c1ccc([N+](=O)[O-])cc1)c1c(O)ccc2ccccc12 (stereo not given)	n	-37	u	n	n	n
COc1ccc(CNC(=O)C2Cc3c(-c4ccc5c(c4)OCO5)ccnc3O2)cc1OC (stereo not given)	x	x	x	n	x	n
Cc1cc(C)c(NC(=O)c2cc(S(=O)(=O)N3CCN(c4ccccc4F)CC3)ccc2F)c(C)c1	n	n	n	x	n	n
CN1CCN(c2ccc(S(=O)(=O)N3CCCCC3)cc2NC(=O)CCc2ccccc2)CC1	x	n	n	n	33	n
COc1cc(/C=C/C(=O)c2ccc(F)cc2)cc(OC)c1OC	n	n	u	n	n	n
Cc1cccc(N(CC(=O)NCc2ccco2)C(=O)CCC(=O)Nc2nccs2)c1C	x	n	u	n	n	n
CC(C)N(CCCNC(=O)c1ccc(CS(=O)(=O)c2c(Cl)cccc2Cl)o1)Cc1ccccc1	n	n	n	-56.0	n	n
COc1ccc2occ(C(C)=O)c2c1	n	n	n	n	n	n
CCCCN1C[C@H](Cc2ccccc2)[C@@H](CC(=O)NC)C1=O	x	x	x	n	x	n
Cc1nc(Cc2nnc(SC(C)C(=O)Nc3ccccc3)o2)cs1 (stereo not given)	x	x	x	n	x	n
C[C@@H]1CN([C@@H](C)CO)C(=O)CCCn2nncc2CO[C@H]1CN(C)Cc1ccc2c(c1)OCCO2	x	x	x	n	x	n
O=S(=O)(Cc1ccc(Cl)cc1)NCc1ccc2c(c1)OCO2	n	-36	n	n	n	n
COCCCNC(=O)CC(NS(=O)(=O)c1ccc(C)cc1)c1ccco1 (stereo not given)	n	n	n	-58.0	n	n
Cc1cccc(S(=O)(=O)NC(=O)C2(C)CCN2C(=O)C2(c3ccc(Cl)cc3)CCC2)c1 (stereo not given)	x	x	x	n	x	n
O=C(O)c1ccc(/C=C/c2ccc3cccc(O)c3n2)cc1	n	n	u	n	n	n
Cc1c(NC(=S)NC(=O)c2sc3ccccc3c2Cl)cccc1C(=O)O	n	n	u	n	n	n
CCOC(=O)c1c(C)[nH]c(C)c1S(=O)(=O)NCC1CCN(Cc2cccc(Cl)c2)CC1	n	n	u	u	n	n
O=C(NCCCN1CCN(c2ccc(F)cc2)CC1)c1ccc2nc(Cc3ccccc3)oc2c1	n	-38	x	x	n	n
Cc1cc2cc(CNC(=O)C3CCCC3)ccc2n1C	n	-30	u	n	n	n
CNC(=O)CSc1nnc(-c2ccc3c(c2)OCO3)n1C	n	n	n	n	n	n
Cc1cc(-c2onc(C)c2C(=O)Nc2ccc(C(F)(F)F)cc2)no1	n	n	n	n	n	n
N#Cc1cc2c(nc1SCC(=O)Nc1sc3c(c1C#N)CCC3)CCCCCC2	n	n	n	n	n	n
COc1ccc(/C=N/NC(=O)CC(=O)N/N=C/c2ccc(OC)cc2)cc1	n	n	n	n	n	n
